Measured values taken from ChEMBL document CHEMBL1961873, “Compounds: GSK PKIS; Assays: Nanosyn kinase panel” (2012).

Key:
[1] = tested on: Proto-oncogene tyrosine-protein kinase receptor Ret (Homo sapiens), P07949 [Y791F]; details: at 1 µM
[2] = target: Macrophage-stimulating protein receptor (Homo sapiens) (UniProt Q04912); details: at 0.1 µM
[3] = target: Macrophage-stimulating protein receptor (Homo sapiens) (UniProt Q04912); details: at 1 µM
[4] = target: Proto-oncogene tyrosine-protein kinase ROS (Homo sapiens) (UniProt P08922); details: at 0.1 µM
Proto-oncogene tyrosine-protein kinase ROS (Homo sapiens), sequence (P08922 whole entry): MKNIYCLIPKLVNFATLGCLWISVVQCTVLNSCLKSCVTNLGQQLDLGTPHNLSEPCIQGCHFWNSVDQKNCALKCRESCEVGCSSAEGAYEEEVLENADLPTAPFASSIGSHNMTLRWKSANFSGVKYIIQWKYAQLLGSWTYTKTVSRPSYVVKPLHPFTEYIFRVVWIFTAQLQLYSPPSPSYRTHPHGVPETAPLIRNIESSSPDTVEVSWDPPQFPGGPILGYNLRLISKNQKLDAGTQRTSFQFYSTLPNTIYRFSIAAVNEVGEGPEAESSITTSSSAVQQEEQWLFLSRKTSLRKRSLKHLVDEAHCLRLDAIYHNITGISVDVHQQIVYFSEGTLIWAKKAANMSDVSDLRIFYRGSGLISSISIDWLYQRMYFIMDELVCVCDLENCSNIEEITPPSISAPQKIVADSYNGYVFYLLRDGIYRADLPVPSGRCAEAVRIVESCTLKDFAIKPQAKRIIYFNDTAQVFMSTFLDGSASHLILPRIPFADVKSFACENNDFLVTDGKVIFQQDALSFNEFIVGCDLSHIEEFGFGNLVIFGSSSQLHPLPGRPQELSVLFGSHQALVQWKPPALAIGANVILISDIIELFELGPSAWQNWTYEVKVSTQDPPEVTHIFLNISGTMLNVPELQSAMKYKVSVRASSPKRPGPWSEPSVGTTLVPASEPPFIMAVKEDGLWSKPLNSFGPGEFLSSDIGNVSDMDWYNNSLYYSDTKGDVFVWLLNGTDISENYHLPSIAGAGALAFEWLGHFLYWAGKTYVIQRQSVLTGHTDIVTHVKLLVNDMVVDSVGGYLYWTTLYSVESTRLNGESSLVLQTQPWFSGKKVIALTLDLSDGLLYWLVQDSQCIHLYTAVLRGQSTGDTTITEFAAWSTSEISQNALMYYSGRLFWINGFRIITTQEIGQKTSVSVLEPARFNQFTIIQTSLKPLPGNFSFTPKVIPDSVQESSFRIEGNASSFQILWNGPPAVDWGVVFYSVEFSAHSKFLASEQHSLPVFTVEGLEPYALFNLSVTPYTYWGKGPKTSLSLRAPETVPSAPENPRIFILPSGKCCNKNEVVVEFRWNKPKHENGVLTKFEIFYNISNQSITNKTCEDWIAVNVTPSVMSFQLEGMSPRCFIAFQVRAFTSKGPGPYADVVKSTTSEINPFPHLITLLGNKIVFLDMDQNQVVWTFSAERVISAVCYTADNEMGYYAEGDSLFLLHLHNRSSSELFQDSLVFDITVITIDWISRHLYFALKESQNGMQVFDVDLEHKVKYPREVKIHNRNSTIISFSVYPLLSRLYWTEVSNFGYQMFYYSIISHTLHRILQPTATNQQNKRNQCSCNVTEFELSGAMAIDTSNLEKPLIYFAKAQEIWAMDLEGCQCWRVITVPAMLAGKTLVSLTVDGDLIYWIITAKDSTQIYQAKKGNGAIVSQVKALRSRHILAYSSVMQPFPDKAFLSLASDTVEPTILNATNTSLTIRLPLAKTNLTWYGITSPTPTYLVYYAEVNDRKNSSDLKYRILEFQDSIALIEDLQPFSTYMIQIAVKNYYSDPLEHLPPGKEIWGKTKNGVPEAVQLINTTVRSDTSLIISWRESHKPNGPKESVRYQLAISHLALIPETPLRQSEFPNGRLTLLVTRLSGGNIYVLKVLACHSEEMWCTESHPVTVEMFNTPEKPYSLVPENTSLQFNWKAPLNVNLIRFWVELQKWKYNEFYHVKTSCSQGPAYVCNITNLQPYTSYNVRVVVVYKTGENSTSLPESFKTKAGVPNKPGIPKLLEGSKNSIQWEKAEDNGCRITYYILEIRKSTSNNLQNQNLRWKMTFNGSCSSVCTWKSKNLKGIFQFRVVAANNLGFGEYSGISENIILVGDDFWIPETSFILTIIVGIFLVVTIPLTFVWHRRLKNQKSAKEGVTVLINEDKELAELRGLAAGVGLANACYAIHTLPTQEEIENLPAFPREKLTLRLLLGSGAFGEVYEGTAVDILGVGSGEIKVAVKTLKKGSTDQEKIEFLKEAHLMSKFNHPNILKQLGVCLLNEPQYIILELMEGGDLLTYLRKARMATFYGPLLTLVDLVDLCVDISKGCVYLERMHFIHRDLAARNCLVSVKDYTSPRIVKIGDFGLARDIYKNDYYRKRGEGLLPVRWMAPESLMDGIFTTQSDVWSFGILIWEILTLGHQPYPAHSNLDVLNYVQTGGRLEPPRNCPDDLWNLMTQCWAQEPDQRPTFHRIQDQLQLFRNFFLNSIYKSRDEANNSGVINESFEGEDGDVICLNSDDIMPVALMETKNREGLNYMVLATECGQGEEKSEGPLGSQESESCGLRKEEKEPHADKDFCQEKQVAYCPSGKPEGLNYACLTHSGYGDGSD

[5] = target: Proto-oncogene tyrosine-protein kinase ROS (Homo sapiens) (UniProt P08922); details: at 1 µM
[6] = target: Proto-oncogene tyrosine-protein kinase Src (Homo sapiens) (UniProt P12931); details: at 0.1 µM
Proto-oncogene tyrosine-protein kinase Src (Homo sapiens), sequence (P12931 2-536 limits assumed): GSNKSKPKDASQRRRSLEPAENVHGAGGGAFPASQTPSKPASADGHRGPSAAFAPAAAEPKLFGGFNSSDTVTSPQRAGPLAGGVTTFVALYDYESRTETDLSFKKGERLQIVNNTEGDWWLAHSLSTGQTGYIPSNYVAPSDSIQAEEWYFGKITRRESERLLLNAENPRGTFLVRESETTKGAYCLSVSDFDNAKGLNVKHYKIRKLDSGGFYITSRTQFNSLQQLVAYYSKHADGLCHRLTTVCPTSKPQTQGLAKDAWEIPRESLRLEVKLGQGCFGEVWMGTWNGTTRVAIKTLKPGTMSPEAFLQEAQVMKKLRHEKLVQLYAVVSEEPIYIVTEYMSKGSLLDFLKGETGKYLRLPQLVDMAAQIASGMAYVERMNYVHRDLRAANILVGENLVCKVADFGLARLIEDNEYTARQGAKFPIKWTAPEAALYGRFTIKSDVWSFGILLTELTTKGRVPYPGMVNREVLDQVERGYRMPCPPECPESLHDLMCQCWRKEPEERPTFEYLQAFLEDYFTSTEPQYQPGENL

[7] = target: Proto-oncogene tyrosine-protein kinase Src (Homo sapiens) (UniProt P12931); details: at 1 µM
[8] = target: Tyrosine-protein kinase Srms (Homo sapiens) (UniProt Q9H3Y6); details: at 0.1 µM
[9] = target: Tyrosine-protein kinase Srms (Homo sapiens) (UniProt Q9H3Y6); details: at 1 µM
[10] = target: Tyrosine-protein kinase SYK (Homo sapiens) (UniProt P43405); details: at 0.1 µM
[11] = target: Tyrosine-protein kinase SYK (Homo sapiens) (UniProt P43405); details: at 1 µM
[12] = target: T1, Tyrosine-protein kinase Tec (Homo sapiens) (UniProt P42680); details: at 0.1 µM
T1 sequence (whole entry): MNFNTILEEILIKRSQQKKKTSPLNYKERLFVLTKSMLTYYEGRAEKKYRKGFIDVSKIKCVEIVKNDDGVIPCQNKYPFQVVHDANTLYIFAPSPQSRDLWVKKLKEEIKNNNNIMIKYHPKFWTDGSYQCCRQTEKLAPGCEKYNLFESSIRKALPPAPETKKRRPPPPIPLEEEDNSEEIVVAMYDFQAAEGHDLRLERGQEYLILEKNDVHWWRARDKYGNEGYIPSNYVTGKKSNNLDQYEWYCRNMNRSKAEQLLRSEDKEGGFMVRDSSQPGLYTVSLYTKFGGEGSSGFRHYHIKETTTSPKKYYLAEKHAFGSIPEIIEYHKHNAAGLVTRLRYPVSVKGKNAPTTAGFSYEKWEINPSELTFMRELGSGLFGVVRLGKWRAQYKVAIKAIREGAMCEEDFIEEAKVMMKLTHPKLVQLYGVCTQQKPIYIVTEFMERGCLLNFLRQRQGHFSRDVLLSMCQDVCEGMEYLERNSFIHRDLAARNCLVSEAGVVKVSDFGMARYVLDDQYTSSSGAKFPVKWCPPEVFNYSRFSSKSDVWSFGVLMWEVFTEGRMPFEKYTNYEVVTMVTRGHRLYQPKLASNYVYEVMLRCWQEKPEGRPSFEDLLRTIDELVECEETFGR

[13] = target: T1, Tyrosine-protein kinase Tec (Homo sapiens); details: at 1 µM
[14] = target: Angiopoietin-1 receptor (Homo sapiens) (UniProt Q02763); details: at 0.1 µM
Angiopoietin-1 receptor (Homo sapiens), sequence (Q02763 whole entry): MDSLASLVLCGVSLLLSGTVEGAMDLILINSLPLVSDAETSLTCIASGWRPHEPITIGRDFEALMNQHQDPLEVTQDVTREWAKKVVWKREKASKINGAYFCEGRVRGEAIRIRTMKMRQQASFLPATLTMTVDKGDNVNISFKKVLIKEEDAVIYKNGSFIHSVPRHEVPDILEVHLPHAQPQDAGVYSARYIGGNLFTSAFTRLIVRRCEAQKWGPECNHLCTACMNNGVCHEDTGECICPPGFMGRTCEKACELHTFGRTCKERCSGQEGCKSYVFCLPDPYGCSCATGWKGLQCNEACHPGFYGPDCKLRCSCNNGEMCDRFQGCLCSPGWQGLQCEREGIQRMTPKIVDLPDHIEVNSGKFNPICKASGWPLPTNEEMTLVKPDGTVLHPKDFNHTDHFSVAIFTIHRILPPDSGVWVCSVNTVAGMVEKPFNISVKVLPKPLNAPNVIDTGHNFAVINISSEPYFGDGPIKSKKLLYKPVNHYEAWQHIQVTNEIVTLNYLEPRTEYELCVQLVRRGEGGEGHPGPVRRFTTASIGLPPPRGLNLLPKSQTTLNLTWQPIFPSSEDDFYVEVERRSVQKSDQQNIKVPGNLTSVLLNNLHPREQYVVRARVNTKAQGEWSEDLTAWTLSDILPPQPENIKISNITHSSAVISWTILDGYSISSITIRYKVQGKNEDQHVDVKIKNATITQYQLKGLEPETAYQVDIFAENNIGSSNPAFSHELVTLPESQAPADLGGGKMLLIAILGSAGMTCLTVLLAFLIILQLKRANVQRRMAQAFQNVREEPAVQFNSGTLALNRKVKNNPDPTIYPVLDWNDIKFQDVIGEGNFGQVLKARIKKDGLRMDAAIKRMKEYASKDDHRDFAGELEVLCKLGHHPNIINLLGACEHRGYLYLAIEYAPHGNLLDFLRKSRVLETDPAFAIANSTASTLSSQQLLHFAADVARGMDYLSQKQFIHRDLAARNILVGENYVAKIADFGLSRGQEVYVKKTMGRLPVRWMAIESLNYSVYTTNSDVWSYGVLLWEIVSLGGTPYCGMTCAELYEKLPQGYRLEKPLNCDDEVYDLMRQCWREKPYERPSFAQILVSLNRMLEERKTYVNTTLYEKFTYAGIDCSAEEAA

[15] = target: Angiopoietin-1 receptor (Homo sapiens) (UniProt Q02763); details: at 1 µM
[16] = target: T2, Non-receptor tyrosine-protein kinase TNK1 (Homo sapiens) (UniProt Q13470); details: at 0.1 µM
T2 sequence (whole entry): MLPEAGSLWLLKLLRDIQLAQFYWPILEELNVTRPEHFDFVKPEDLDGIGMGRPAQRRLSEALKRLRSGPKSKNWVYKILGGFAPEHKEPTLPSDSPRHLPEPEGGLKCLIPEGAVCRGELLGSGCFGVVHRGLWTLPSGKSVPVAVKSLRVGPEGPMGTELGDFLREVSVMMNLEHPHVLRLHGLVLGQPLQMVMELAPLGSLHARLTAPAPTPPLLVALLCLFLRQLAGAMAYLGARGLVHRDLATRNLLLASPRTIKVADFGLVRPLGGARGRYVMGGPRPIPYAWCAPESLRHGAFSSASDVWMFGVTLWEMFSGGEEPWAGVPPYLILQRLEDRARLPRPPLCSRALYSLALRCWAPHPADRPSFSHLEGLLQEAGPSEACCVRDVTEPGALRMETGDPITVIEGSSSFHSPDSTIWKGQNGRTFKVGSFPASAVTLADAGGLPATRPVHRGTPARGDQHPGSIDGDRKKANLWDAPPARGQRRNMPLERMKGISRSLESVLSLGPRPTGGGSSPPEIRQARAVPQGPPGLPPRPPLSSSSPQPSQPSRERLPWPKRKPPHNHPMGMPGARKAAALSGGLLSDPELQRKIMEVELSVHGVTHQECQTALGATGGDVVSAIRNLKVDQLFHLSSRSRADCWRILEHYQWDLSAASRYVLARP

[17] = target: T2, Non-receptor tyrosine-protein kinase TNK1 (Homo sapiens); details: at 1 µM
[18] = target: Activated CDC42 kinase 1 (Homo sapiens) (UniProt Q07912); details: at 0.1 µM
[19] = target: Activated CDC42 kinase 1 (Homo sapiens) (UniProt Q07912); details: at 1 µM
[20] = target: High affinity nerve growth factor receptor (Homo sapiens) (UniProt P04629); details: at 0.1 µM;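 further: each value is a mean of replicate percent inhibition readings against TRKA kinase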

Proto-oncogene tyrosine-protein kinase receptor Ret (Homo sapiens), P07949 [Y791F], sequence (P07949 whole entry Y791F): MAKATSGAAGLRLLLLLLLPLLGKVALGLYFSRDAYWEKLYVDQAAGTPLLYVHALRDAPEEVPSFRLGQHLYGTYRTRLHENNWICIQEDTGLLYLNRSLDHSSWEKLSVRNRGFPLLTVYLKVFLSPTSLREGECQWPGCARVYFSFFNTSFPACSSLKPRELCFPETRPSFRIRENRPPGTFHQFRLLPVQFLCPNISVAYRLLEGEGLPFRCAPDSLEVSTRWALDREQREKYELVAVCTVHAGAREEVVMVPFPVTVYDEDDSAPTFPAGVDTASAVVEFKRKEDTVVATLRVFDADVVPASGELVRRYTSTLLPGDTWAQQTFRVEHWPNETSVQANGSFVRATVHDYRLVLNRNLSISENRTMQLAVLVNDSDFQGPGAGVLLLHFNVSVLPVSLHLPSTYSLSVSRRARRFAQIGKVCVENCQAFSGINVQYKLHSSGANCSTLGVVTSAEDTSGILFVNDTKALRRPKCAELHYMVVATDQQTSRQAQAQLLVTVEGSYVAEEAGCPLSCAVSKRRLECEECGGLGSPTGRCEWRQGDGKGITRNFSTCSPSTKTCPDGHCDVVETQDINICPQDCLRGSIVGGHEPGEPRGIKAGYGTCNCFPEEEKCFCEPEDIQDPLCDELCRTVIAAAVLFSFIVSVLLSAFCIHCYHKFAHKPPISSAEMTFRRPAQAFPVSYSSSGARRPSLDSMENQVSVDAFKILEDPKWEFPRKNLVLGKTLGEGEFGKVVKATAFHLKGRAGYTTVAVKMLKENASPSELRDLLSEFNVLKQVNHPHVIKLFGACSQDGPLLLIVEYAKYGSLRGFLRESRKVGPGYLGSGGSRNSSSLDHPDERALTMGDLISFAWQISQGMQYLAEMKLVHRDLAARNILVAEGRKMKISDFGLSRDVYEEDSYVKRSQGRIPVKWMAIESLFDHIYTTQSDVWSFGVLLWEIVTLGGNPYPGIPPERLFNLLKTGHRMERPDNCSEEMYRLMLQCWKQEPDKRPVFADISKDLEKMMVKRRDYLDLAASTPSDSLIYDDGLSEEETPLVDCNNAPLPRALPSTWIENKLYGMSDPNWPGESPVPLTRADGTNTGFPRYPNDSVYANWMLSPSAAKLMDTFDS

| Compound | inhibition [1] [%] | inhibition [2] [%] | inhibition [3] [%] | inhibition [4] [%] | inhibition [5] [%] | inhibition [6] [%] | inhibition [7] [%] | inhibition [8] [%] | inhibition [9] [%] | inhibition [10] [%] | inhibition [11] [%] | inhibition [12] [%] | inhibition [13] [%] | inhibition [14] [%] | inhibition [15] [%] | inhibition [16] [%] | inhibition [17] [%] | inhibition [18] [%] | inhibition [19] [%] | inhibition [20] [%] |
| --- | --- | --- | --- | --- | --- | --- | --- | --- | --- | --- | --- | --- | --- | --- | --- | --- | --- | --- | --- | --- |
| c1cc(-c2cnn3nc(N4CCOCC4)ccc23)nc(NC2CC2)n1 | 16.2 | -1.82 | 1.76 | 5.66 | 23.7 | 10.1 | 8.4 | 0.68 | -0.4 | 3.54 | -2.21 | 5.06 | 8.36 | 0.4 | 5.76 | 4.07 | 17.8 | 1.19 | 0.94 | 4.16 |
| COc1ccc(-c2cc3c(N)ncnc3o2)cc1 | 4.56 | -4.17 | -1.06 | 2.19 | 4.11 | -1.14 | 7.59 | 1.52 | 3.06 | 0.62 | -0.57 | -1.03 | 3.07 | 2.49 | 2.73 | -0.85 | 6.1 | -0.17 | 1.96 | -0.83 |
| O=C(Nc1n[nH]c2cc(-c3ccc(F)cc3)ccc12)C1CC1 | 2.03 | 3.73 | 1.45 | 4.52 | 6.57 | 0.9 | 6.35 | -1.28 | -0.73 | -3.9 | 1.05 | 3.06 | 4.11 | 1.89 | 6.64 | 0.9 | 5.38 | 0.53 | 1.19 | 4.77 |
| CCNC(=O)O[C@H]1CN[C@H](C#Cc2cc3ncnc(Nc4ccc(OCc5cccc(F)c5)c(Cl)c4)c3s2)C1 | 2.83 | 3.96 | 3.52 | 4.68 | 3.52 | 0.25 | 6.91 | -0.91 | -2.79 | -1.96 | 0.53 | 4.9 | 5.79 | 1.23 | 3.88 | 3.2 | 10.3 | 1.33 | 1.05 | 4.7 |
| CC(C)COC(=O)c1ccc2c(c1)/C(=C/Nc1ccc(S(N)(=O)=O)cc1)C(=O)N2 | 69.9 | -0.4 | 16.7 | 1.71 | 15.3 | 2.28 | 39.5 | 5.32 | 3.32 | 4.14 | -2.67 | 0.3 | 6.56 | 0.75 | 7.91 | -3.82 | 5.07 | -0.91 | 0.01 | 2.03 |
| Cc1ccc(O)cc1Nc1ccnc2cc(-c3ccccn3)ccc12 | 93.5 | -2 | 4.51 | 6.57 | 7.97 | 61 | 90.4 | 9.32 | 39.8 | -5.01 | 1.9 | 46 | 83.4 | 7.91 | 48.2 | 8.49 | 38.1 | 2.64 | 18 | 4 |
| CC(=O)Nc1cccc(C#Cc2cncnc2Nc2ccc(OCc3cccc(F)c3)c(Cl)c2)c1 | 13.3 | 0.77 | 4.22 | 7.46 | 12.2 | 10.8 | 6.18 | 2.87 | 0.23 | 3.21 | 0.71 | 5.52 | 8.88 | 1.44 | 7.33 | 0.67 | 1.04 | 1.8 | 5.63 | 0.89 |
| COc1cc(Nc2nccc(Nc3ccc4c(C)n[nH]c4c3)n2)cc(OC)c1OC | 82.4 | 6.16 | 34.4 | 40.6 | 70 | 68.4 | 92.1 | 4.33 | 12.6 | -1.75 | 42.8 | 23.6 | 63.1 | 8.4 | 49.8 | 43 | 77.3 | 10.1 | 52.9 | 12.2 |
| CN1CCC(n2cnc(-c3ccc(F)cc3)c2-c2ccnc(Nc3ccccc3)n2)CC1 | 36.2 | 2.65 | 4 | 1.54 | 4 | 9.92 | 11.8 | 1.77 | 3.09 | 1.08 | 0.18 | 3.59 | 3.4 | 2.95 | 4.52 | -0.22 | 7.4 | 0.74 | 2.45 | -0.03 |
| CN1CCC(n2cnc(-c3ccc(F)cc3)c2-c2ccnc(N)n2)CC1 | 27.5 | 5.16 | -2.05 | 2.9 | 15.1 | 1.96 | 10.6 | 1.38 | 0.46 | 2.67 | -1.2 | 3.52 | 5.01 | 3.13 | 2.56 | 1.5 | 8.96 | 0.57 | 1.23 | 0.03 |
| CN(C)CCOc1ccc(-c2nc(-c3ccncc3)c(-c3ccc4c(c3)CC/C4=N\O)[nH]2)cc1 | 20.2 | -1.14 | 7.41 | 3.61 | 5.38 | 0.25 | 11.9 | -1.81 | -0.6 | -2.98 | -0.9 | 4.78 | 5.79 | 2.29 | 11.9 | 2.5 | 10.2 | 1.21 | 2.51 | 2.02 |
| CCn1c(-c2nonc2N)nc2c(C#CC(C)(C)O)nc(OC[C@H](N)c3ccccc3)cc21 | 41.3 | 4.34 | -1.45 | 9.15 | 9.48 | 8.29 | 13.7 | 2.09 | 1.99 | 2.17 | 4.13 | 6.27 | 3.05 | 5.91 | 6.74 | 1.23 | -4.26 | 0.7 | 3.88 | 0.42 |
| Fc1ccc(-c2nn3ncccc3c2-c2ccnc(Nc3ccc4c(c3)OCCO4)n2)cc1 | 65.8 | -2.95 | 4.64 | 4.11 | 10.9 | 40.2 | 83.9 | -0.06 | 9.83 | -5.37 | -3.1 | 11.3 | 45.3 | 6.26 | 23.4 | 8.48 | 30.4 | 1.35 | 13 | 2.82 |
| CCn1c(-c2nonc2N)nc2ccccc21 | 3.18 | 1.17 | 2.21 | 9.11 | 15.9 | 11.4 | 6.84 | 1.09 | 2.1 | 0.68 | 0.1 | 3.65 | 7.35 | 0.56 | -0.01 | 2.77 | 4.19 | 1.12 | 2.47 | 3.39 |
